# HT1080 IDH1KD tx = toxicity to HT-1080 IDH1 knockdown cells (counter line). HT-1080 IDH1 knockdown viability, ATP luminescence, 48 h. 2% of 360,000 active. Potency, µM (titrated, usually from 46.1 µM), without a hit: top-dose activity, negative = toxicity, actives largely listed as cytotoxic. AID 686971;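 also: potency is read from the fitted curve at half-maximal effect; 0% = DMSO wells and -100% = cell-free medium wells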
#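 Luminescent ATP read-out (CellTiter-Glo, 10 min at room temperature) after 48 h compound exposure at 37 °C gave viability of IDH1-knockdown HT-1080 cells. Activity was normalised to DMSO and cell-free wells, then fitted as concentration-response curves.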
# HT1080NT lethal = kills 2HG-producing HT-1080-NT fibrosarcoma cells. HT-1080-NT fibrosarcoma viability, CellTiter-Glo ATP luminescence, 48 h. 1.6% of 360,000 active. Potency, µM (titrated, usually from 46.1 µM), without a hit: top-dose activity, negative = less viability, actives largely listed as cytotoxic;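 also: NT is the 2HG producing partner of a matched IDH1 knockdown line; potency is read from the fitted curve at half-maximal effect; 0% = DMSO-treated cells and -100% = media-only wells without cells; nearly all actives have a fitted effect of over 55% in size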
#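 Compounds were tested in concentration-response format on HT-1080-NT cells for 48 hours at 37 degrees C. Cell viability came from CellTiter-Glo luminescence; curves were classified by r2, response magnitude and activity.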
# ELG1 DNA repair = ELG1-dependent DNA repair inhibition; HEK293T ELG1-luciferase reporter, luminescence, 16 h; DNA damage induced by 5-fluorouridine; Potency, µM (doses to about 46.1 µM), inactives show top-dose activity change, negative = inhibition, usual class: inhibitors; 2.3% of 330,000 active; also: potency is read from the fitted curve at half-maximal effect; nearly all actives have a fitted effect of over 55% in size
#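 Quantitative HTS, concentration-response format. 2,000 cells/well co-treated with 5-fluorouridine and compound, 16 hr in 5% CO2 at 37 °C; ONE-Glo luminescence read after 30 min.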
# IL1B secr inh = blocks inflammasome-driven IL-1 beta release; THP-1 LPS/ATP IL-1B secretion, AlphaLISA, 16 h; stronger effect = lower value; activity change, % at 57.5 µM; 4.7% of 360,000 active; AID 743279; in the data active = activity change below about -50%; inconclusive = mostly about -30% to -49%
#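 THP-1 cells pretreated 1 hr with compounds (up to 57.5 uM final), then stimulated with LPS (250 ng/mL final) plus ATP (1.25 mM final); secreted IL-1B measured by AlphaLISA after 16 hr, decreased signal indicating inhibition.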
# TDP1 cell noCPT = qHTS for Inhibitors of human tyrosyl-DNA phosphodiesterase 1 (TDP1): qHTS in cells in absence of CPT; Potency, µM (doses to about 46.2 µM), without a hit: at the highest dose activity change, negative = growth inhibition, most hits filed as inhibitors; 15% of 420,000 active; DT40 Tdp1-/- hTDP1 cells, no CPT, ATP luminescence, 48 h; also: potency is read from the fitted curve at half-maximal effect; nearly all actives have a fitted effect of over 55% in size
#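 Chicken DT40 Tdp1-/- cells stably complemented with human TDP1 were seeded at 400 cells/well with DMSO in place of 20 nM camptothecin. After compound pinning, cells grew at least 48 hr at 37 °C; viability read by CellTiter-Glo luminescence.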
# DT40 TDP1 CPT = growth inhibition of DT40 Tdp1-/-;hTDP1 cells with camptothecin (screen for TDP1 inhibitors) | 12% of 420,000 active | AID 686979 | Potency, µM (top dose mostly 46.2 µM), inactives show top-dose activity change, negative = growth inhibition, most hits filed as inhibitors | chicken DT40 Tdp1-/-;hTDP1 cells + 20 nM CPT, ATP luminescence, 48 h; also: potency is read from the fitted curve at half-maximal effect; nearly all actives have a fitted effect of over 55% in size
#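 Chicken DT40 Tdp1-/- cells stably complemented with human TDP1 were seeded at 400 cells/well in medium containing 20 nM camptothecin, exposed to pin-transferred compounds, and grown at 37 °C for at least 48 hr. Viability was read as ATP luminescence.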
# * hit, by the source's call; ? = inconclusive; / = not tested or not shown. Most compounds without a hit are left out; they make up all but 19% or so of the library. Unless noted, calls follow the shape of the dose curve; as a rule, active = well fitted curve in the direction sought with a large enough effect; inconclusive = small, poorly fitted or top-dose-only effect, or another doubt; inactive = no such curve, though single readings can be large; an effect the other way counts as inactive or inconclusive. Unless noted, % is scaled to controls: 0 for no effect and ±100 for the full control effect.
SMILES,HT1080 IDH1KD tx,HT1080NT lethal,ELG1 DNA repair,IL1B secr inh,TDP1 cell noCPT,DT40 TDP1 CPT
Cc1cc(NC(=O)c2c(F)cccc2Cl)n(-c2nc3ccccc3[nH]2)n1,?,?,21µM*,0,23µM*,?
CC1(C)CC(=O)C2=C(C1)NC(Nc1nc3ccccc3o1)=NC2c1ccccc1Cl (stereo unspecified),/,/,/,/,7.1µM*,5.6µM*
Cc1ccc(N/C=C2/Sc3ccccc3NC2=O)cc1,6%,17%,?,13,2%,-14%
Cc1ccc(S(=O)(=O)N2CCC(=O)N([C@H](COCc3cccc(C)c3)C(C)C)CC2)cc1,7%,13%,/,0,?,?
CCc1nc2ccc(C(=O)Nc3ccc(OC)c(OC)c3)cn2c1N(C)Cc1nccs1,0%,5%,/,-23,?,15µM*
CC1CCCC(NC(=O)c2cccs2)C1C (stereo unspecified),-7%,12%,14%,-1,?,-22%
CC(C)c1nc2sc3c(SCCN(C)C)ncnc3c2c2c1CCC2,12%,19%,/,19,?,-21%
O=C(NCc1ccc(F)cc1F)[C@@H]1CCCN1C(=O)[C@@H]1CCCN1C(=O)c1ccccc1,1%,5%,/,-95*,-22%,-28%
O=C(Nc1ccc2c(c1)[C@H]1C[C@@H](CC(=O)N3CCOCC3)O[C@@H](CO)[C@H]1O2)C1CCOCC1,17%,1%,/,-10,-21%,2%
O=C1CC(N(CCc2ccccc2)C(=S)Nc2ccccc2)C(=O)N1c1ccccc1 (stereo unspecified),?,?,-6%,?,?,?
CCC(=O)N1CCc2cc(Br)cc(S(=O)(=O)N3CCCC(C(=O)N(C)c4ccc(Br)cc4)C3)c21 (stereo unspecified),/,/,/,/,?,18µM*
CCOc1ccc(CNC(=O)CN2C(=O)CCn3nc(-c4cn(C)c5ccccc45)cc32)cc1OC,/,/,/,/,-8%,-13%
CC(=O)Nc1ccc2c(c1)[nH]c(=O)c1ccccc12,-1%,5%,/,-14,?,0.82µM*
CCCOc1ccc2oc(=O)c3c(c2c1)CCCN3C(=O)CN1CCN(C(=O)c2ccco2)CC1,/,/,-2%,/,/,/
CCOC(=O)c1cccc(NC(=O)c2nn(-c3ccc(OC)cc3)c(=O)c3c2c2ccccc2n3C)c1,/,/,/,/,-18%,-1%
CCOc1ccc(S(=O)(=O)N2CCCCC2)cc1NC(=O)C1COc2ccccc2O1 (stereo unspecified),-1%,0%,?,-8,?,?
O=C(COc1ccc(F)cc1)Nc1ccc(OCc2cc(=O)n3ccsc3n2)cc1,/,/,/,/,-20%,-21%
O=C(Nc1cccc(F)c1)NC1(C(=O)N2CCOCC2)CCCCC1,14%,23%,3%,-11,-1%,-6%
CN(C)CC(=O)c1c(N)n(Cc2ccccc2)c(=O)n(C)c1=O,8%,1%,7%,3,2%,11%
Cc1ccc(NC(=O)CN2CCC(NC(=O)c3ccccc3F)CC2)cc1C,0%,9%,-6%,-23,-18%,?
C/C(=N\Nc1nc(C)cc(-c2ccccc2)n1)c1ccc(C)o1,-10%,0%,?,-2,4.6µM*,?
O=C1CN(C(=O)Nc2ccccc2Cl)C(c2ccccc2)c2c(sc3c2CCCC3)N1 (stereo unspecified),/,/,/,/,?,23µM*

# Bioassay records from PubChem BioAssay.
